# Reference: PubChem BioAssay (NCATS)
# Records with an inconclusive call do not appear. Activity calls are given as the source filed them. Unless noted, calls follow the shape of the full dose curve.
# Assays:
# [1] = biological target: Glucocorticoid receptor (Homo sapiens) (UniProt P04150); test: qHTS assay for small molecule agonists of glucocorticoid receptor signaling (AID 588532; active = well fitted curve in the direction sought with a large enough effect in the signal ratio, with a control signal flat; the % refers to the signal ratio;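 also: 100% = dexamethasone at 0.1 µM and 0% = DMSO only wells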); details: HeLa MMTV-bla, beta-lactamase ratio, agonist, 18 h; activation: stronger effect = higher value, percent of dexamethasone control, DMSO zero
# Sequence of Glucocorticoid receptor (Homo sapiens) (P04150 whole entry, looked up): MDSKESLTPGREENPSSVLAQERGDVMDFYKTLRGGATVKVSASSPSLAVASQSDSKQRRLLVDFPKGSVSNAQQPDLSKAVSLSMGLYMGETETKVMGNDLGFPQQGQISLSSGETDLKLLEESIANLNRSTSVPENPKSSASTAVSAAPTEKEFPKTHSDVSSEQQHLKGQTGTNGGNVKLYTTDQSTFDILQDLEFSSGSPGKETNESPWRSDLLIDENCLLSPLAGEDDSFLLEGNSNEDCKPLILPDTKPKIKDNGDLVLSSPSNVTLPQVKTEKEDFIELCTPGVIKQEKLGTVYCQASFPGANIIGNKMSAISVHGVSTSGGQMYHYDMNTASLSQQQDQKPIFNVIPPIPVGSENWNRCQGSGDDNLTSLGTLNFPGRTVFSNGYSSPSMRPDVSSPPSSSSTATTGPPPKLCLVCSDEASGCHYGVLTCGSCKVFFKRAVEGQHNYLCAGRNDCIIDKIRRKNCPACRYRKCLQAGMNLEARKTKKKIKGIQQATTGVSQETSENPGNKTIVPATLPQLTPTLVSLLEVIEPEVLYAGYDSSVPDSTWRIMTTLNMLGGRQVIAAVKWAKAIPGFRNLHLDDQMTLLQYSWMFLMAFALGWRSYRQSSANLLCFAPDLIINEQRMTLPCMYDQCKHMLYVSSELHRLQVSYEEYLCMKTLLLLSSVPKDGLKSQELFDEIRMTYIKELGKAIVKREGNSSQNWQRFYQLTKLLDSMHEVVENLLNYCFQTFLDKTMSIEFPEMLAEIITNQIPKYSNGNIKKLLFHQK
# Outline: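 Quantitative HTS using CellSensor MMTV-bla HeLa cells in charcoal/dextran-treated serum; compounds tested up to 92 uM. After 18 h at 37 C, CCF4 dye reported reporter induction.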
# [2] = qHTS assay for small molecule antagonists of peroxisome proliferator-activated receptor delta signaling (AID 588535; active = well fitted inhibition curve with a large enough effect in the signal ratio, with a control signal flat, not every such curve was filed as active; the % refers to the signal ratio;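 as to max response: cells co-treated with a PPAR-delta agonist as stimulator during compound exposure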); details: HEK293T PPARd-UAS-bla, beta-lactamase FRET ratio, 18 h; 460 nm channel
# Outline: (§1)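 Titrations were run on PPAR-delta-UAS-bla HEK293T cells in charcoal/dextran-stripped serum, incubated 18 h at 37 C. CCF4 fluorescence (460/530 nm) after 2 h RT; Hill equation yields IC50 and maximal response.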
# [3] = biological target: Peroxisome proliferator-activated receptor delta (Homo sapiens) (UniProt Q03181); test: as above
# Sequence of Peroxisome proliferator-activated receptor delta (Homo sapiens) (Q03181 whole entry, looked up): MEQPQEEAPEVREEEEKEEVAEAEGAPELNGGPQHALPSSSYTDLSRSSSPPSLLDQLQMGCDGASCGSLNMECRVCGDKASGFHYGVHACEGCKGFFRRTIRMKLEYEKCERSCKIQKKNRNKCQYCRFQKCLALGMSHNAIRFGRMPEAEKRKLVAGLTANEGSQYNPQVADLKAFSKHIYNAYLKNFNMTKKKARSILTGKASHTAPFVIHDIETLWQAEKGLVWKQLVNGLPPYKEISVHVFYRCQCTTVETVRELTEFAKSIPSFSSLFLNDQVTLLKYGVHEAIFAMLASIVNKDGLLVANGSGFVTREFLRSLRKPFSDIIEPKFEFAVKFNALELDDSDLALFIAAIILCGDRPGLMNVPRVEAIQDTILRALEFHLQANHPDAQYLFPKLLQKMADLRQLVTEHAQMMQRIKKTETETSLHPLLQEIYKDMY
# Outline: as §1
# [4] = qHTS assay for small molecule agonists of retinoid X receptor alpha signaling (AID 588544); details: HEK293T RXRa-UAS-bla, beta-lactamase reporter, 18 h; 530 nm emission;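 as to activation: 0% = DMSO basal wells and 100% = reference agonist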
# [5] = biological target: Retinoic acid receptor RXR-alpha (Homo sapiens) (UniProt P19793); test: as above
# Sequence of Retinoic acid receptor RXR-alpha (Homo sapiens) (P19793 whole entry, looked up): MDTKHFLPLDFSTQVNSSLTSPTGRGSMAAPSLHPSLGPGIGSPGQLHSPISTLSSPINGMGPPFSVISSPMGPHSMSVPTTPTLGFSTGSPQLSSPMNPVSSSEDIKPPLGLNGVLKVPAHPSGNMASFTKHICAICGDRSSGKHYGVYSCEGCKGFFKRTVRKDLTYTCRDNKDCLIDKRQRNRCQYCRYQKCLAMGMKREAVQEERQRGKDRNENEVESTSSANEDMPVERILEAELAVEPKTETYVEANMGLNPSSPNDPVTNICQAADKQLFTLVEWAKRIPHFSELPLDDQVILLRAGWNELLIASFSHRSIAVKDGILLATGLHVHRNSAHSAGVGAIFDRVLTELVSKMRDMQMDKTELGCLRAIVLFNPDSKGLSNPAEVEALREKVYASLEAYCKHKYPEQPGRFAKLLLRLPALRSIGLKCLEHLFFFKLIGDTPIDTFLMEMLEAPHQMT
# [6] = biological target: Thyroid hormone receptor beta (Homo sapiens) (UniProt P10828); test: qHTS assay for small molecule agonists of thyroid hormone receptor beta signaling (AID 588545)
# Sequence of Thyroid hormone receptor beta (Homo sapiens) (P10828 whole entry, looked up): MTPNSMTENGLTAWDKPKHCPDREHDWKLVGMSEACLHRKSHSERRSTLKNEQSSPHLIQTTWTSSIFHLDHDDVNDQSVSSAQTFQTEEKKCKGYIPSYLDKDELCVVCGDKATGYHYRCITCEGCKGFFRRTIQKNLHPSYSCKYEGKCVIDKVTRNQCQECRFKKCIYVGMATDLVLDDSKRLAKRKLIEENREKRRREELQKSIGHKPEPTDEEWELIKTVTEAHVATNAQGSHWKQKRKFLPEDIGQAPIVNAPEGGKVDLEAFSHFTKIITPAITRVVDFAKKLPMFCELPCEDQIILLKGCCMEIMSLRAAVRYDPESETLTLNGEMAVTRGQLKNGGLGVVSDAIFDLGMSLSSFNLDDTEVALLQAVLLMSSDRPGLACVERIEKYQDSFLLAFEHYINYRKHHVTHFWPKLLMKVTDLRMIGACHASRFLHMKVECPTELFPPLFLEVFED
# Outline: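 Agonist activity was read as beta-lactamase CCF4 fluorescence (405 ex, 460/530 em), scaled between DMSO (0%) and 10 nM T3 (100%), then Hill-fitted for EC50 and efficacy. HEK 293 TR-UAS-bla cells in 2% charcoal/dextran FBS medium were exposed 18 h at 37 C.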
# [7] = qHTS assay for small molecule antagonists of retinoid X receptor alpha signaling (AID 588546; active = well fitted inhibition curve with a large enough effect in the signal ratio, with a control signal flat, not every such curve was filed as active; the % refers to the signal ratio; also: potency is read from the fitted curve at half-maximal effect;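 as to max response: cells stimulated with 9-cis-retinoic acid as agonist; % is scaled to controls: 0 for no effect and ±100 for the full control effect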); details: HEK293T RXRa-UAS-bla, beta-lactamase ratio, antagonist mode; measured here: W530 green channel, cytotoxicity proxy
# Outline: (§2)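 Beta-lactamase reporter inhibition, read as CCF4 fluorescence ratio (ex 405, em 460/530 nm) after 2 h at RT. HEK293T UAS-bla cells, 2500/well, were stimulated with 9-cis-RA at 500 or 100 nM final alongside test compound for 18 h at 37 C.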
# [8] = biological target: Retinoic acid receptor RXR-alpha (Homo sapiens) (UniProt P19793); test: as above; details: HEK293T RXRa-UAS-bla, beta-lactamase ratio, antagonist mode
# Outline: as §2
# [9] = biological target: Thyroid hormone receptor beta (Homo sapiens) (UniProt P10828); test: qHTS assay for small molecule antagonists of thyroid hormone receptor beta signaling (AID 588547; active = well fitted inhibition curve with a large enough effect in the signal ratio, with a control signal flat, not every such curve was filed as active; the % refers to the signal ratio;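 also: cells stimulated with 0.4 nM T3 agonist during compound exposure; series mostly up to about 77 µM; % is scaled to controls: 0 for no effect and ±100 for the full control effect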); details: TR-UAS-bla HEK293, beta-lactamase ratio, antagonist mode, 18 h
# Outline: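 Inhibition of T3-driven (0.4nM final) beta-lactamase reporter activity was measured over 0.59 nM to 92 uM compound after 18 h at 37 C. The cells were GripTite HEK293 TR-UAS-bla in charcoal/dextran-stripped serum, with CCF4 ratio read-out and IC50 from Hill fits.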
# [10] = qHTS assay for small molecule activators of the nuclear factor-kappa B (NF-kB) signaling pathway (AID 651749; active = well fitted activation curve with a large enough effect in the signal ratio; the % refers to the signal ratio; also: series mostly up to about 77 µM; % of control where 0% means no effect); details: NF-kB-bla ME-180 cells, beta-lactamase FRET ratio, 16 h; activation: stronger effect = higher value
# Outline: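 Activation measured after 16 hr compound treatment at 37C, 5% CO2, of 2,000 ME-180 cells/well stably expressing an NF-kB response element–driven beta-lactamase reporter, via FRET-disruption fluorescence.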
# [11] = qHTS assay for environmental chemicals that activate the Aryl hydrocarbon Receptor (AhR) signaling pathway (AID 651777; active = well fitted curve in the direction sought with a large enough effect; an effect the other way counts as inactive or inconclusive; also: nearly all actives have a fitted effect of over 15% in size; also: potency is read from the fitted curve at half-maximal effect; as to activation: % of control where 0% means no effect); details: 1A2-DRE human hepatoma cells, luciferase, 24 h; activation: stronger effect = higher value
# Outline: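 1A2-DRE human hepatoma reporter line; 1,200 cells/well; cmpd or DMSO 24 h, 37 C/5% CO2; One-Glo 30 min RT; luciferase lum.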
# [12] = biological target: Peroxisome proliferator-activated receptor alpha (Homo sapiens) (UniProt Q07869); test: qHTS assay for small molecule agonists of the peroxisome proliferator-activated receptor alpha (PPARalpha) signaling pathway (AID 651778; active = well fitted curve in the direction sought with a large enough effect; an effect the other way counts as inactive or inconclusive; also: % of control where 0% means no effect); details: PathHunter PPARalpha complementation, chemiluminescence, 6 h; max response: stronger effect = higher value
# Sequence of Peroxisome proliferator-activated receptor alpha (Homo sapiens) (Q07869 whole entry, looked up): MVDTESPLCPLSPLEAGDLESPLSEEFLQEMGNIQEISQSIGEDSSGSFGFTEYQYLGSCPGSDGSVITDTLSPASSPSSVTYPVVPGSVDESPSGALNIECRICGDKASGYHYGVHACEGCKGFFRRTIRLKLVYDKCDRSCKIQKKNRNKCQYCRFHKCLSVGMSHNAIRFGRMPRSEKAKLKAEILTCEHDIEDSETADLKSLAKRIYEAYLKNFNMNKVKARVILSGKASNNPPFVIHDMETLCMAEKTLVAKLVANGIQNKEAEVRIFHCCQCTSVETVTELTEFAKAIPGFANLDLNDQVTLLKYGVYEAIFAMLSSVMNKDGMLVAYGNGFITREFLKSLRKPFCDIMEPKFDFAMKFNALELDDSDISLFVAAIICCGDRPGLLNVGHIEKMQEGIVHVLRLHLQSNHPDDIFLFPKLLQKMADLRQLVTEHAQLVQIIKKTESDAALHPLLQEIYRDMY
# Outline: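 Chemiluminescence from complemented enzyme reported PPARalpha activation in cells after 6 hr of compound treatment at 37 C. The detection reagent was incubated for 60 min at room temperature, and compounds were scored as agonists.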
# [13] = qHTS assay for small molecule agonists of the antioxidant response element (ARE) signaling pathway measured by Nrf2-dependant transcriptional activity - cell viability counter screen (AID 720653; active = well fitted curve in the direction sought with a large enough effect in the repeat runs; an effect the other way counts as inactive or inconclusive; also: % is scaled to controls: 0 for no effect and ±100 for the full control effect); details: ARE-bla HepG2 viability, CellTiter-Glo ATP luminescence, 16 h; max response: stronger effect = lower value
# Outline: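 Cytotoxicity counter screen: intracellular ATP quantified by CellTiter-Glo luminescence in the same ARE-bla HepG2 plates, after 16 h compound exposure and a 2 h beta-lactamase substrate step.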
# [14] = qHTS assay for cell viability of HEK293 cells (AID 743288; active = well fitted curve in the direction sought with a large enough effect; an effect the other way counts as inactive or inconclusive; also: % is scaled to controls: 0 for no effect and ±100 for the full control effect; nearly all actives have a fitted effect of over 50% in size); details: ATP luminescence (CellTiter-Glo), 18 h; max response: stronger effect = lower value
# Outline: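 Quantitative high-throughput screen: compounds were pinned onto parental HEK293 cells (2,000 per well) after a minimum 5 h settling at 37 C, incubated 18 h at 37 C, and intracellular ATP measured by luciferase luminescence.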
# [15] = qHTS assay for cell viability of the p53RE-bla HCT-116 cell line (AID 743292; active = well fitted curve in the direction sought with a large enough effect; an effect the other way counts as inactive or inconclusive; also: % is scaled to controls: 0 for no effect and ±100 for the full control effect; nearly all actives have a fitted effect of over 55% in size)
# Outline: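 HCT-116 p53RE-bla cells seeded 4,000/well; 5 h at 37 C; compound (DMSO) added; 16 h at 37 C; CellTiter-Glo added, 30 min RT; luminescence read.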
# [16] = biological target: Bile acid receptor (Homo sapiens) (UniProt Q96RI1); test: qHTS assay for small molecule antagonists of farnesoid X receptor signaling (AID 588526); also: potency is read from the fitted curve at half-maximal effect
# Sequence of Bile acid receptor (Homo sapiens) (Q96RI1 whole entry, looked up): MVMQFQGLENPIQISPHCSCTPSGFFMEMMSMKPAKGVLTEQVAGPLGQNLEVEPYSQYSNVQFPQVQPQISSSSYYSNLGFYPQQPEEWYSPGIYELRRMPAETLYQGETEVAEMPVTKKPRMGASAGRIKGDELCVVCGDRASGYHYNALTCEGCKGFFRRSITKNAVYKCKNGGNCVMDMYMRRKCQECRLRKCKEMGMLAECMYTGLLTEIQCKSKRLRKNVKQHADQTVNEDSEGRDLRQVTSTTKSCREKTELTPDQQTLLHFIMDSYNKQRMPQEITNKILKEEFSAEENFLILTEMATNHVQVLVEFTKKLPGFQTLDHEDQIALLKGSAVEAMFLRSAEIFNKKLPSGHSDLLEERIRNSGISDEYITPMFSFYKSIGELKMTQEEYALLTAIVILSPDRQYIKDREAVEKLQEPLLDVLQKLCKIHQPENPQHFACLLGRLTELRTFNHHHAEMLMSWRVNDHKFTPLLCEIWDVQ
# Outline: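 Beta-lactamase reporter antagonist mode: HEK293T FXR-UAS-bla cells, titrated compound, CDCA stimulation, 16 h 37 C, CCF4 dye 2 h RT. Data normalized to CDCA 50 uM and DMSO; Hill-fit IC50.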
# [17] = biological target: Bile acid receptor (Homo sapiens) (UniProt Q96RI1); test: qHTS assay for small molecule agonists of farnesoid X receptor signaling (AID 588527); details: HEK293T FXR-UAS-bla, beta-lactamase ratio, 16 h; activation: stronger effect = higher value;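 also: series mostly up to about 77 µM; 0% = vehicle basal and 100% = reference agonist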
# Outline: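 FXR-UAS-bla HEK293T cells (10% dialyzed FBS) preincubated 5-7 h at 37 C, then compounds at up to 92 uM for 16 h at 37 C. CCF4 beta-lactamase read-out after 2 h RT. Normalized to chenodeoxycholic acid (100 uM) and DMSO; Hill fit gave EC50 and efficacy.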
# [18] = biological target: Peroxisome proliferator-activated receptor delta (Homo sapiens) (UniProt Q03181); test: qHTS assay for small molecule agonists of peroxisome proliferator-activated receptor delta signaling (AID 588534);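 also: 0% = DMSO basal wells and 100% = positive control agonist at 10 µM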
# Outline: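 Agonist-mode qHTS; reporter cells, 5 hrs 37 C pre-incubation; compound titration, 18 hrs 37 C; CCF4 dye, 2 hrs RT; fluorescence read. EC50/efficacy via Hill fit.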
# [19] = biological target: Vitamin D3 receptor (Homo sapiens) (UniProt P11473); test: qHTS assay for small molecule agonists of vitamin D receptor signaling (AID 588543);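 also: 0% = DMSO basal and 100% = reference agonist control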
# Sequence of Vitamin D3 receptor (Homo sapiens) (P11473 whole entry, looked up): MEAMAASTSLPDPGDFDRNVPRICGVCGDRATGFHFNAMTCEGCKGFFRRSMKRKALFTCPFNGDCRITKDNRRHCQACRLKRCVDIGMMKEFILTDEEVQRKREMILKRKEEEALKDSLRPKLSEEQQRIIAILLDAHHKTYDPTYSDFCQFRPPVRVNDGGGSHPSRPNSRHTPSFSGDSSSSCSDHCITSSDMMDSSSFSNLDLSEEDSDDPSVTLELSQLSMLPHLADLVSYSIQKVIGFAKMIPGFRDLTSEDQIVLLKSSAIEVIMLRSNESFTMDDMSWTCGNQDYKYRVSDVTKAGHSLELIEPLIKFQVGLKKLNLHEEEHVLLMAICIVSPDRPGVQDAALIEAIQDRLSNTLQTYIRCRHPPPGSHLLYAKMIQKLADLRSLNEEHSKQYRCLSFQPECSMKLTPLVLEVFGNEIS
# Outline: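 qHTS in agonist mode: compound titrations stimulate a VDR-driven β-lactamase reporter in HEK293T cells over 16 h at 37 °C. Response normalized to 50 nM 1α,25-dihydroxyvitamin D3 = 100%, DMSO = 0%; Hill fitting gives EC50 and maximal response.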
# [20] = qHTS assay for small molecule agonists of the antioxidant response element (ARE) signaling pathway measured by Nrf2-dependant transcriptional activity (AID 720636; active = well fitted curve in the direction sought with a large enough effect in the repeat runs; an effect the other way counts as inactive or inconclusive;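 also: HepG2 cells with an ARE-driven luciferase reporter; % of control where 0% means no effect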)
# Outline: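 Cells: ARE-luc HepG2 with Nrf2-responsive luciferase. Medium contained 1% dialyzed FBS. Compound exposure lasted 16 hr at 37 C and 5% CO2, followed by ONE-Glo luciferase detection.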
structure (smiles),measurement,setting,value
CCOC(=O)COc1cc(-c2nn(C)c(OC(F)F)c2Cl)c(F)cc1Cl,activation,[1],-3.65% (inactive)
same,max response,[2],58.4%
same,Potency,[3],inactive
same,max response,[4],3.77%
same,Potency,[5],inactive
same,Potency,[6],inactive
same,max response,[7],16.9%
same,max response,[8],-15.1% (inactive)
same,activity change % (negative = inhibition),[9],7.86% (inactive)
same,activation,[10],1.18% (inactive)
same,Potency,[11],44.7 µM (active)
same,max response,[12],-0.355% (inactive)
same,max response,[13],13.2% (inactive)
same,max response,[14],-5.44% (inactive)
same,Potency,[15],inactive
COCC(=O)N(c1c(C)cccc1C)N1CCOC1=O,Potency,[16],inactive
same,activation,[17],-0.109% (inactive)
same,outcome,[18],inactive
same,max response,[2],-6.17%
same,Potency,[3],inactive
same,outcome,[19],inactive
same,max response,[4],-6.63%
same,Potency,[5],inactive
same,Potency,[6],inactive
same,max response,[7],-10.4%
same,max response,[8],4.82% (inactive)
same,activation,[10],-1.88% (inactive)
same,max response,[12],0.278% (inactive)
same,Potency,[20],inactive
same,max response,[13],1.06% (inactive)
same,max response,[14],2.38% (inactive)
same,Potency,[15],inactive
CC(C)(C)[C@@H](O)/C(=C\c1ccc(Cl)cc1Cl)n1cncn1,Potency,[16],44.7 µM (active)
same,activation,[17],0.6% (inactive)
same,activation,[1],-11.9% (inactive)
same,outcome,[18],inactive
same,outcome,[19],inactive
same,Potency,[6],inactive
same,max response,[7],18.6%
same,Potency,[8],44.7 µM (active)
same,activity change % (negative = inhibition),[9],-11.6% (inactive)
same,Potency,[20],inactive
same,max response,[13],6.93% (inactive)
same,Potency,[15],inactive
CCCCCCCCCCCC#N,Potency,[16],inactive
same,activation,[17],-2.48% (inactive)
same,activation,[1],-5.17% (inactive)
same,outcome,[18],inactive
same,max response,[2],-15.4%
same,Potency,[3],inactive
same,outcome,[19],inactive
same,max response,[4],7.65%
same,Potency,[5],inactive
same,max response,[7],-6.71%
same,max response,[8],4.86% (inactive)
same,activity change % (negative = inhibition),[9],16.2% (inactive)
same,activation,[10],-0.827% (inactive)
same,activation,[11],1.84% (inactive)
same,max response,[12],-0.162% (inactive)
same,Potency,[20],inactive
same,max response,[13],-0.799% (inactive)
same,max response,[14],-1.15% (inactive)
same,Potency,[15],inactive
Brc1ccc(Br)cc1,Potency,[16],inactive
same,activation,[17],-2.5% (inactive)
same,activation,[1],1.41% (inactive)
same,outcome,[18],inactive
same,max response,[2],-47.9%
same,Potency,[3],inactive
same,outcome,[19],inactive
same,max response,[4],0.756%
same,Potency,[5],inactive
same,Potency,[6],inactive
same,max response,[7],-5.87%
same,max response,[8],9.56% (inactive)
same,activation,[11],-0.254% (inactive)
same,max response,[12],-1.4% (inactive)
same,Potency,[20],inactive
same,max response,[13],-4.46% (inactive)
same,max response,[14],-8.04% (inactive)
same,Potency,[15],inactive
